High-throughput results: PubChem, National Center for Advancing Translational Sciences (NCATS)
Methyltransferases = Primary Screen for Target Class Profiling of Small Molecule Inhibitors of Methyltransferases. purified enzyme, MTase-Glo SAH luminescence; stronger effect = lower value. calls only at 40 µM. 25,000 compounds, 3.9% hits. AID 1745853, 2022; call rule not given here
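Each enzyme was reacted with SAM and its substrate, with compounds tested once at 40 uM; SAH formed was read by MTase-Glo luminescence.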
Calls only; n = inactive; + = active, no number; ! = not confirmed by another sample. This is one part of a sample in which hits are shown more often than they occur.

SMILES	Methyltransferases
C=C1CCC[C@]2(C)CC[C@@](O)(C(=C)C(=O)O)C[C@@H]12	n
O=C1CO[C@H]2CN(Cc3ccc4c(c3)OCO4)C[C@H]2N1Cc1ccc(F)cc1	n
CN(CC(=O)NC1CCCC1)S(=O)(=O)c1ccc2[nH]c3c(c2c1)CCCC3	n
CCCNC(=O)c1ncn2c1C(=O)N(C1CC1)C(C)(C(=O)NCc1ccccc1OC)C2 (stereo not drawn)	n
Cc1c(Cl)cccc1NC(=O)N1CCCC1c1nncn1-c1ccccc1 (stereo not drawn)	n
O=C(c1cc[n+]([O-])cc1)N1CCC2(CCCN(CCC3CCCCC3)C2)C1 (stereo not drawn)	n
O=C(Nc1ccccc1-c1cn2c(CN3CCNCC3)csc2n1)c1cnc2ccccc2n1	+!
COc1ccc(-c2nnc(-c3ccc(Cl)c(S(=O)(=O)N4CCC(C)CC4)c3)o2)cc1OC	n
C[C@@H]1O[C@@H](O[C@@H]2CO[C@@H](O[C@H]3CC[C@@]4(C)C(CC[C@]5(C)C4CC=C4[C@@H]6CC(C)(C)CC[C@]6(C(=O)O[C@@H]6O[C@H](CO)[C@@H](O)[C@H](O)[C@H]6O)CC[C@]45C)[C@]3(C)CO)[C@H](O)[C@H]2O[C@@H]2O[C@H](CO)[C@@H](O)[C@H](O)[C@H]2O)[C@H](O)[C@H](O)[C@H]1O (stereo partly drawn)	n
CC(C)OC(=O)N1CCC(COc2ccc3c(cnn3CCC(=O)O)c2)CC1	n
CC(C)(O)/C=C1/C(=O)C(C)(C)C(=O)C(C)(C)C1(O)O[C@@H]1O[C@H](COC(=O)c2cc(O)c(O)c(O)c2)[C@@H](O)[C@H](O)[C@H]1O (stereo partly drawn)	+
Cc1noc(C)c1-c1cc2cc(CO)oc2c(-c2ccc([S+](C)(=O)[O-])cc2)n1	n
CC1CCN(c2cc(NC(=O)c3ccccc3)ncn2)CC1	n
CCN1CCN(C(=O)c2ccc3nnc(-c4cccnc4)n3c2)CC1	n
C[C@@H]1C[C@H]2[C@@H]3C[C@H](F)C4=CC(=O)C=C[C@]4(C)[C@@]3(F)[C@@H](O)C[C@]2(C)[C@@]1(O)C(=O)CO	n
COc1ccc(CNC(=O)c2cnc3c(c2)N(C(=O)CCc2ccccc2)CCC3)cc1OC	n
Fc1ccc(N2CCCCC2)c(NC(=S)c2ccncc2)c1	+
Cc1c(-c2ccc3c(c2)OCO3)oc2ccc(C(O)C(C)O)cc12 (stereo not drawn)	n
Cc1ccc(C)c(CNC(=O)c2cc3n(n2)CC(C)(C(=O)NCc2ccc(F)cc2)N(C)C3=O)c1 (stereo not drawn)	n
Cc1cccc(Nc2nc(-c3ccncc3)cs2)c1	+
COc1cc(/C=C/C(=O)OC[C@H]2O[C@H](O[C@]3(CO)O[C@H](CO)[C@@H](O)[C@@H]3O)[C@H](O)[C@@H](O)[C@@H]2O)cc(OC)c1O	n
Cc1cc(C)cc(NC(=O)CCc2nnc3n(Cc4ccc(F)cc4)c(=O)c4ccccc4n23)c1	n
O=C(O)CC[C@@H](C(=O)O)N1C(=O)c2ccccc2C1=O	n
CCOC(=O)Nc1ccc(NCc2ccc(F)cc2)nc1N	+
COc1cc(/C=C/C(=O)OCC2OC(OC3(CO)OC(CO)C(O)C3O)C(O)C(O)C2O)ccc1O (stereo not drawn)	+
SMILES	Methyltransferases
COc1cccc(N2C(=O)NC(=NC3CCCC3)C23CCN(Cc2ccccc2)C3)c1 (stereo not drawn)	n
COc1ccc(NC(=O)C(C)Oc2ccc3c(-c4ccccc4)cc(=O)oc3c2)cc1 (stereo not drawn)	n
CCC(=C(c1ccc(OCCN2CCCC2)cc1)c1ccc(OCCN2CCCC2)cc1)c1ccccc1	+
O=C(O)/C=C/c1ccc2occc2c1O[C@@H]1O[C@H](CO)[C@@H](O)[C@H](O)[C@H]1O	n
O=C(O)CCc1cc2ccoc2cc1O[C@@H]1O[C@H](CO)[C@@H](O)[C@H](O)[C@H]1O	n
CC(C)C1NC(=O)C2CCCN2C1=O (stereo not drawn)	n
Cc1ccn(-c2cc(Cl)ccc2[C@@H](Oc2cc(-c3ccc(C[C@H](N)C(=O)O)cc3)nc(N)n2)C(F)(F)F)n1	+
CCn1c(C2CCCNC2)nn(Cc2csc(-c3ccccc3)n2)c1=O (stereo not drawn)	n
CCCN1C(=O)c2cc(C(=O)NCc3cc(OC)ccc3OC)nn2CC1(C)C(=O)NC1CCCC1 (stereo not drawn)	n
COC(=O)C1=CN(CC(=O)NC(C)c2ccccc2)S(=O)(=O)N=C1C (stereo not drawn)	n
CC1=CC(=O)C2C(C)(C)CCC[C@]2(C)[C@H]1CC[C@H](C)CC(=O)O (stereo partly drawn)	n
COc1ccc(-c2nc(N3CCOCC3)cc3c2CN(Cc2ccccc2)C3=O)cn1	n
CCOc1ccc(CNC(=O)c2ncn3c2C(=O)N(C2CC2)C(C)(C(=O)NCc2ccc(F)cc2)C3)cc1 (stereo not drawn)	n
O=C(CCc1nnc2n(Cc3ccccc3)c(=O)c3ccccc3n12)NCCc1ccc(Cl)cc1	n
Cc1ccccc1CSc1nnc2n(CC(C)C)c(=O)c3ccc(C(=O)NC(C)C)cc3n12	n
Cc1ccc(CNC(=O)c2cc3n(n2)CC(C)(C(=O)NCc2ccc(F)cc2)N(C)C3=O)o1 (stereo not drawn)	n
CC1(C)COC(=O)[C@@H]1O[C@@H]1O[C@H](CO)[C@@H](O)[C@H](O)[C@H]1O	n
C=C1C(=O)OC2C(OC(=O)C=C(C)C)C(C)=C3C(=O)C=C(C)C3C(O)C12 (stereo not drawn)	+
Cc1ccc(C)c(N2CCN(C(=O)c3ccc4c(=O)[nH]c5c(C(=O)NC(C)C)sc(=S)n5c4c3)CC2)c1	+
CC(=O)NCCCCn1c2c(c3ccccc31)C(=O)NCC2	+
O=C(Nc1ccc(F)cc1)c1ccnc2[nH]ccc12	n
O=C(c1c(F)ccc(NS(=O)(=O)N2CC[C@@H](F)C2)c1F)c1c[nH]c2ncc(-c3cnc(C4CC4)nc3)cc12	n
CCOC(=O)N1CCC(NC)CC1	n
COc1ccc(CC(=O)NCc2ccccc2-c2ccccc2C(=O)NCCc2cccnc2)cc1	n
COC(=O)N1CC(CN2C(=O)c3c(c(C)nn3-c3ccccc3)C2C)C1 (stereo not drawn)	n
SMILES	Methyltransferases
CCC(C)C(=O)O[C@H]1[C@@H](O[C@H]2O[C@H](CO)[C@@H](O)[C@H](O)[C@H]2O)O[C@H](CO)[C@@H](O)[C@@H]1O (stereo partly drawn)	n
COC(=O)c1cc2n(n1)CC(C)(C(=O)NC1CCC(C)CC1)N(c1cc(C)ccc1C)C2=O (stereo not drawn)	n
CC1CC(=O)C2=C(C1)C1OC1C1(O)C2C(=O)c2cccc(O)c2C1O (stereo not drawn)	n
COCCOc1cc2ncnc(Cl)c2cc1OCCOC	n
COc1cc2ncnc(Nc3cccc(I)c3)c2cc1OC	+
Cc1cc2sc(NC(=O)Cc3ccccc3)nc2cc1Cl	n
CCc1cc2c(cc3n2CC(C)(C(=O)NC2CCCCCC2)N(Cc2cccs2)C3=O)s1 (stereo not drawn)	n
O=C(Nc1ccnc(NC(=O)C2CC2)c1)c1c(Cl)cccc1Cl	n
CC(C)OCCCn1c(=O)c2ccccc2n2c(=O)n(CC(=O)c3cccc(Cl)c3)nc12	n
Brc1c(Br)c(Br)c2[nH]cnc2c1Br	+
COc1cc(C(C)=O)ccc1O[C@@H]1O[C@H](CO)[C@@H](O)[C@H](O)[C@H]1O	n
